# Source: PubChem
# The entries come from a sample that favours hits as a whole.
# Pf Dd2 growth – inhibitors of Plasmodium falciparum Dd2 growth. P. falciparum Dd2 growth, SYBR Green, 72 h. Potency, µM (top dose mostly 28.9 µM), for the others: at the highest dose activity, negative = inhibition, usual class: inhibitors. 120,000 compounds, 4.3% hits; active = well fitted inhibition curve with a large enough effect;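 note: plate controls were DMSO vehicle for no effect and reference drug for full effect; nearly all actives have a fitted effect of over 65% in size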
#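 Readout: SYBR Green fluorescence, 485 nm excitation, 535 nm emission, after ~16 h lysis at 37C. Before that, Dd2-infected red cells (2.5% hematocrit) grew 72 h with compound, 29 uM top final concentration.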
# The depositor's hits bear a star; i = inactive; [ ] = another dose, or the depositor's remark. Potency is the fitted concentration of half-maximal effect.
SMILES,Pf Dd2 growth
COc1ccc(CCN2C(=O)c3[nH]nc(-c4ccccc4O)c3C2c2ccccc2)cc1 (stereo not given),8.9µM*
Cc1ncnc(N2CCC3(CC2)CC(=O)N(CCCc2ccccc2)C3)c1C,-21%
Cc1ccc(C(=O)NC2CCN(c3cc(-c4cccs4)[nH]n3)CC2)cc1F,11µM*
O=C(NCc1ccc(F)cc1)N1CCC2(CC1)N(CC1CC1)C(=O)CS2=O (stereo not given),0%
COc1ccc(Nc2c3c(nc4ccc(NC(=O)c5ccc(F)cc5)cc24)CCCC3)cc1OC,4µM*
COc1ccc(OC)c(NC(=O)c2c(NCc3ccc(C)o3)sc3c2CCC(C)C3)c1 (stereo not given),11µM*
COc1cc(NC(=O)NC[C@H]2O[C@@H](CO)[C@@H](O)[C@H]2N2CCN(c3ccccc3)CC2)cc(OC)c1,i
CN(C)C[C@@H]1CN(c2ncccn2)C[C@H]1NC(=O)c1c(F)cccc1F,0%
CCCn1c2ccccc2c2cnn(CC(=O)N3CCN(c4ccccc4F)CC3)c(=O)c21,i
CCOc1ccc(OCC)c(NC(=O)C2CCCN(S(=O)(=O)c3ccc(C)cc3)C2)c1 (stereo not given),i
O=C1NC(=NC2CCCCC2)C2(CCN(CC3CCCCC3)C2)N1c1cc(F)cc(F)c1 (stereo not given),5µM*
CC(C)(C)CC(=O)N1CC[C@H]2CC(=O)N(CCN3CCNC3=O)CC[C@H]2C1,-4%[44.1 µM]
CCOc1ccccc1NC(=O)N1CCC(OC2CCN(S(C)(=O)=O)CC2)CC1,4%
O=C(Cn1cc2c(n1)CCCC2)Nc1cc(C(F)(F)F)ccc1Cl,7.1µM*
COCCNC(=O)N1CCc2n[nH]c(=O)n2CC1,-3%
COC1CCN(C(=O)c2ccnc(-c3nnc4ccc(N(C)c5ccccc5)nn34)c2)CC1,i
NC(=O)COc1ccc(C(=O)N[C@@H]2CN(C(=O)Nc3cccc(C(F)(F)F)c3)CCC[C@H]2O)cc1,i
Fc1ccc(-c2ccc(CNCCSc3nnnn3-c3ccccc3)o2)cc1Cl,46%
Cc1ccc(-c2nc3c(cnn3-c3ccccc3)c(=O)n2-c2cccc(Cl)c2)cc1,-7%
COCCC(=O)N1CCC(N2C(=O)C3(CCCCC3)C2c2ccccc2)CC1 (stereo not given),-28%
O=C(O)Cn1nc(N2CCN(c3ccc(F)cc3)CC2)ccc1=O,25%
COC(=O)c1[nH]ncc1CN1CCCC2(C1)CN(C)C(=O)O2 (stereo not given),-10%
CCOc1ccc(N2CC(c3nc4ccccc4n3CC(C)C)CC2=O)cc1 (stereo not given),-4%
Cn1c(COc2cccc(CN3CCCC3)c2Cl)nnc1C1CC(N)C1 (stereo not given),-14%
COc1ccc(C)cc1NC(=O)N1CC(c2nnc(-c3ccncc3)o2)C2(CCOCC2)C1 (stereo not given),-2%
SMILES,Pf Dd2 growth
CCNC(=O)N1CCCC(c2noc(COc3ccccc3F)n2)C1 (stereo not given),i
COCCNC(=O)C[C@@H]1O[C@H](Cn2cc(CN(C)Cc3ccccc3)nn2)[C@@H](O)[C@H]1O,i
CC(C)c1noc(C2CCCN(C(=O)NCCc3ccccc3)CCC(=O)NCC2)n1 (stereo not given),39%
O=C(CN1CCOCC1)N1CCC(N2C(=O)C3(CCCCC3)C2c2ccccc2)CC1 (stereo not given),i
CN(C)C[C@@H]1CN(S(C)(=O)=O)C[C@H]1NC(=O)c1cccn1C,22%
CC1Oc2ccc(NC(=O)c3ccc4c(c3)OCO4)cc2CN(Cc2ccccc2)C1=O (stereo not given),-21%
COc1ccccc1C(=O)Nc1ccc2nc(SCC(=O)N(C)c3ccccc3)sc2c1,8.9µM*
CN(C)c1cccc(-c2cnc3[nH]cc(CC(=O)NCc4cccnc4)c3c2)c1,8.9µM*
Cc1noc(-c2cccc(OC3CN(C(=O)Cc4ccccc4)C3)c2)n1,3%[5.79 µM]
COCCNC(=O)c1cc(C2CC2)nc2c1c(C1CCCNC1)nn2C (stereo not given),12%
CCOc1ccc(CN2CCCC(CCC(=O)Nc3ccccc3F)C2)cc1CO (stereo not given),i
CC(=O)NCC1CCCN(C(=O)c2cc(Cn3ccc4ccccc43)[nH]n2)C1 (stereo not given),-7%
Cn1cccc1-c1nc(-c2nnn3c2COC(c2ccccc2Cl)C3)no1 (stereo not given),i
COc1cc(OC)cc(-c2nc3nc(C)c(CCC(=O)Nc4cc(C)cc(C)c4)c(C)n3n2)c1,8.9µM*
CC(C)NC(=O)c1nc(C(C)(C)C)c2ccccn12,-19%[44.1 µM]
CCc1ccccc1N(C)C(=O)Cc1c(C(=O)O)c(C)cn1C,-11%
CC(C)C1c2nccn2CCCN1C(=O)c1ccc(Cn2cncn2)o1 (stereo not given),-17%
O=C([C@@H]1C[C@H](Oc2cccnc2)CN1C(=O)c1ccncc1)N1CCCC1,-24%
COc1cccc(CN2CC[C@H](c3nc4ccccc4[nH]3)C2)c1,-21%[44.1 µM]
Cc1ccc(C)c(S(=O)(=O)N2CCCC(Cn3c(C4CC4)nc4cccnc43)C2)c1 (stereo not given),-9%
COc1ccc(C(=O)N2CCCC(c3nc(-c4ccccc4)no3)CCNC(=O)CC2)c(OC)c1 (stereo not given),7.1µM*
CCc1ccc(NC(=O)c2ccc(F)c(S(=O)(=O)N3CCC(C)CC3)c2)cc1,-18%
